Source: PubChem BioAssay (Tox21)
Inconclusive results are not listed. Calls of active or inactive are those of the source. Unless noted, the call rests on the fitted dose curve.

Key:
[1] = Nuclear factor erythroid 2-related factor 2/antioxidant responsive element (Nrf2/ARE) small molecule agonists: luciferase reporter gene qHTS assay in human keratinocytes (AID 1919969); further: nearly all actives have a fitted effect of over 35% in size; further: potency means the concentration at half of the fitted maximal effect
[2] = molecular target: Gonadotropin-releasing hormone receptor (Homo sapiens) (UniProt P30968); experiment: Human gonadotropin-releasing hormone receptor (GnRHR) small molecule agonists, calcium flux assay in GnRHR-HEK293 cells (AID 1920063); further: nearly all actives have a fitted effect of over 35% in size; further: potency means the concentration at half of the fitted maximal effect
How it was run: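 Cells: HEK293 stably expressing human GnRHR. Steps: overnight (18 h) culture, 1 h calcium dye loading at 37 C, compound addition, kinetic fluorescence read at 480/540 nm. Each compound tested at 15 concentrations in triplicate.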

[3] = p53 small molecule agonists, cell-based qHTS assay with human liver microsomes (AID 1963577)
How it was run: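 Cells carrying a p53-responsive bla reporter were rested 5 h (37 C, 5% CO2) before compound transfer. Human liver microsomes plus NADPH, 0.5 mg/mL final apiece, supplied metabolism during the 16 h 37 C exposure.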

[4] = p53 small molecule agonists, cell-based qHTS assay with human liver microsomes: qHTS cell viability counter screen (AID 1963579); further: nearly all actives have a fitted effect of over 45% in size; further: potency means the concentration at half of the fitted maximal effect
How it was run: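 Seed p53RE-bla cells at 4,000 per well; incubate 5 h at 37 C; add compound, human liver microsomes and NADPH; incubate 16 h at 37 C; add CellTiter-Glo; after 30 min at room temperature, read luminescence.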

[5] = p53 small molecule agonists, cell-based qHTS assay with rat liver microsomes: qHTS cell viability counter screen (AID 1963580); further: nearly all actives have a fitted effect of over 45% in size; further: potency means the concentration at half of the fitted maximal effect
How it was run: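 In HCT-116 cells carrying a p53 response element-bla reporter, compounds were metabolically activated in situ by rat liver microsomes with NADPH over 16 h. Cell ATP content then served as the cytotoxicity measure.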

[6] = molecular target: 5-hydroxytryptamine receptor 2A (Homo sapiens) (UniProt P28223); experiment: 5-hydroxytryptamine receptor 2A (HTR2A) small molecule agonists, cell-based qHTS assay (AID 1963587); further: nearly all actives have a fitted effect of over 30% in size; further: potency means the concentration at half of the fitted maximal effect
How it was run: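 HTR2A-CHO cells, plated 18 h at 37 C/5% CO2, dye-loaded 1 h at 37 C; compounds in DMSO added by pin tool (agonist mode). Intracellular calcium flux read as kinetic fluorescence on FDSS over 2 min at 1 s intervals.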

[7] = molecular target: Muscarinic acetylcholine receptor M1 (Homo sapiens) (UniProt P11229); experiment: Cholinergic receptor muscarinic 1 (CHRM1) small molecule antagonists, cell-based qHTS assay (AID 1963588); further: nearly all actives have a fitted effect of over 40% in size; further: potency means the concentration at half of the fitted maximal effect
How it was run: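 CHRM1-CHO calcium-flux assay, antagonist mode. Cells were seeded 18 h, dye-loaded 1 h at 37 C and given compound for 5 min at RT, then acetylcholine was added at 50nM. FDSS fluorescence was read 3 min; 15 concentrations, three runs.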

[8] = molecular target: Beta-2 adrenergic receptor (Homo sapiens) (UniProt P07550); experiment: Adrenergic beta2 receptor (ADRB2) small molecule antagonists, cell-based qHTS assay (AID 1963592); further: nearly all actives have a fitted effect of over 50% in size; further: potency means the concentration at half of the fitted maximal effect; on activity change, negative = inhibition: series mostly up to about 92 µM
How it was run: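 Cells (CHO, stable ADRB2 overexpression) incubated 18-20hr at 37C; compounds added from DMSO; agonist mix (1nM isoproterenol, 100uM IBMX, 25uM Ro-20-1724) added; 0.5hr RT; d2-cAMP and anti-cAMP-cryptate added; 1hr RT; 665/615 nm read.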

[9] = molecular target: Beta-2 adrenergic receptor (Homo sapiens) (UniProt P07550); experiment: Adrenergic beta2 receptor (ADRB2) small molecule agonists, cell-based qHTS assay (AID 1963593);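 further: CHO cells stably overexpressing human ADRB2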
How it was run: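 CHO cells stably over-expressing ADRB2 were plated overnight at 37C, then dosed with compounds plus a stimulation mix containing 100uM IBMX and 25uM Ro-20-1724 for 0.5hr at room temperature. cAMP was measured by HTRF competition, 1hr.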

[10] = molecular target: D(2) dopamine receptor (Homo sapiens) (UniProt P14416); experiment: Dopamine D2 receptor (DRD2) small molecule antagonists, cell-based qHTS assay (AID 1963595; active means well fitted inhibition curve with a large enough effect in the signal ratio in the repeat runs, with a control signal flat; the % refers to the signal ratio; further: potency means the concentration at half of the fitted maximal effect)
How it was run: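 HEK293 cells stably expressing DRD2 were preincubated with 0.1 mM Ro20-1724, then with compound for 10 min at room temperature. Cells were stimulated with 200 nM NKH477 plus 12 nM quinpirole for 30 min, and cAMP was read by HTRF.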

[11] = molecular target: KiSS-1 receptor (Homo sapiens) (UniProt Q969F8); experiment: Human kisspeptin (KISS1R) small molecule agonists, calcium flux assay in KISS1R-HEK293 cells (AID 1920064; active means well fitted activation curve with a large enough effect in the repeat runs)
How it was run: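 Cells plated and incubated 18 h; dye added, 1 h at 37 C; compounds in DMSO pinned in; signal read at 480/540 nm every second for 3 min. Each compound tested at 15 concentrations in triplicate.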

[12] = G protein-coupled receptor (GPCR) small molecule agonists, calcium flux assay: HEK293 wild type cell line counter screen (AID 1920065)
How it was run: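 Counter-screen of the Tox21 10K library for non-specific calcium release: dye-loaded cells received compounds in DMSO and were monitored by kinetic fluorescence (480/540 nm, 3 min). Fifteen concentrations, run in triplicate.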

[13] = cAMP Responsive Elements (CRE) small molecule agonists, cell-based qHTS assay (AID 1963590)
How it was run: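 Agonist mode qHTS in CRE-bla HEK 293T cells: compounds dosed from DMSO for 3 h at 37 C/5% CO2, followed by LiveBLAzer B/G FRET substrate for 2 h at room temperature.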

[14] = molecular target: D(2) dopamine receptor (Homo sapiens) (UniProt P14416); experiment: Dopamine D2 receptor (DRD2) small molecule agonists, cell-based qHTS assay (AID 1963594); further: nearly all actives have a fitted effect of over 35% in size
How it was run: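 HEK293 cells stably expressing DRD2 were cultured 24 h at 37 C, then given Ro20-1724 (0.1 mM final) and compounds for 10 min at room temperature. NKH477 (200nM) was then added for 30 min. cAMP was read by HTRF.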

[15] = p53 small molecule agonists, cell-based qHTS assay with rat liver microsomes (AID 1963578)
How it was run: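 Fluorescence from a beta-lactamase reporter under a p53 response element was measured after cells had been incubated 16 h at 37 C with test compound and rat liver microsomes plus NADPH (0.5 mg/mL final each).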

[16] = molecular target: 5-hydroxytryptamine receptor 2A (Homo sapiens) (UniProt P28223); experiment: 5-hydroxytryptamine receptor 2A (HTR2A) small molecule antagonists, cell-based qHTS assay (AID 1963586); further: nearly all actives have a fitted effect of over 45% in size; further: potency means the concentration at half of the fitted maximal effect
How it was run: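 Antagonist-mode intracellular calcium assay: DOI (4 nM) added after 5 min compound pre-incubation at room temperature to dye-loaded HTR2A-CHO cells. Fluorescence followed for 3 min, sampled every second.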

[17] = molecular target: Muscarinic acetylcholine receptor M1 (Homo sapiens) (UniProt P11229); experiment: Cholinergic receptor muscarinic 1 (CHRM1) small molecule agonists, cell-based qHTS assay (AID 1963589); further: nearly all actives have a fitted effect of over 35% in size
How it was run: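 Agonist-mode qHTS in CHO cells stably carrying human muscarinic M1. Intracellular calcium is tracked by fluorescence every second after compound transfer; each compound runs at 15 concentrations in three independent runs.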

[18] = cAMP Responsive Elements (CRE) small molecule antagonists, cell-based qHTS assay (AID 1963591; active means well fitted inhibition curve with a large enough effect in the signal ratio in the repeat runs, not every such curve was filed as active; the % refers to the signal ratio; further: potency means the concentration at half of the fitted maximal effect)
How it was run: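 Antagonist mode: test compounds are co-incubated with the adenylyl cyclase activator NKH477 (0.25 uM final) on CRE-bla HEK293T cells for 3 h at 37 °C, followed by LiveBLAzer substrate loading.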

[19] = p53 small molecule agonists, cell-based qHTS assay: qHTS cell viability counter screen (AID 1963581); further: nearly all actives have a fitted effect of over 45% in size; further: potency means the concentration at half of the fitted maximal effect
How it was run: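 Cells: HCT-116 with p53 response element-driven beta-lactamase. Treatment: 16 h, 37 C, compounds in DMSO. Read: CellTiter-Glo luminescence after 30 min RT.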

[20] = p53 small molecule agonists, cell-based qHTS assay (AID 1963582; active means well fitted activation curve with a large enough effect in the signal ratio in the repeat runs, not every such curve was filed as active; the % refers to the signal ratio)
How it was run: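 Quantitative HTS in p53RE-bla cells: after a 5 h settling period, compounds delivered in DMSO were left on cells for 16 h at 37 C, and reporter induction was measured as fluorescence following 2 h substrate loading.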
On the % scale 0 is the no-effect control and ±100 the full control effect.

Chain of KiSS-1 receptor (Homo sapiens) (Q969F8 whole entry, looked up): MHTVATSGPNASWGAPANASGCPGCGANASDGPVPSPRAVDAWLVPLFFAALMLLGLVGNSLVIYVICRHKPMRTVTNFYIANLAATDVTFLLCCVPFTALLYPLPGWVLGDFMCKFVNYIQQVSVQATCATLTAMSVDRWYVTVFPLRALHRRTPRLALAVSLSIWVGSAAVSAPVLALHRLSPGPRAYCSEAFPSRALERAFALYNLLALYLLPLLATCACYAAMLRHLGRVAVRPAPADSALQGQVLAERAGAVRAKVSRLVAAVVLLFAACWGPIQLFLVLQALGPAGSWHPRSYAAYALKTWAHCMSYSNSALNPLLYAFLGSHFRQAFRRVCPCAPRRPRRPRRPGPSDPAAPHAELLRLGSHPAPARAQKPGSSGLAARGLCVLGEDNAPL
Chain of Muscarinic acetylcholine receptor M1 (Homo sapiens) (P11229 whole entry, looked up): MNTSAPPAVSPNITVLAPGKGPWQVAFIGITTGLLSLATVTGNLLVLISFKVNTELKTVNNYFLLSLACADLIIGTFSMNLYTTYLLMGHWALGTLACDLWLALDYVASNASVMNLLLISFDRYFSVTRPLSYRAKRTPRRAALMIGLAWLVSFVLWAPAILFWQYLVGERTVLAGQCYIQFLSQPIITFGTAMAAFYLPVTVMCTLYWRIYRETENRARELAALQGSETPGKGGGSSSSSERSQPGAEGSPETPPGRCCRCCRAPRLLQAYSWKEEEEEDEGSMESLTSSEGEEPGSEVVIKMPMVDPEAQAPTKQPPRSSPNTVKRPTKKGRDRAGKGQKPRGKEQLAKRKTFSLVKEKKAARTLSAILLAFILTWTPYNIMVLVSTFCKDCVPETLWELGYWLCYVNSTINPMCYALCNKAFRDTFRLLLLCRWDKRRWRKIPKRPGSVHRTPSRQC
Chain of 5-hydroxytryptamine receptor 2A (Homo sapiens) (P28223 whole entry, looked up): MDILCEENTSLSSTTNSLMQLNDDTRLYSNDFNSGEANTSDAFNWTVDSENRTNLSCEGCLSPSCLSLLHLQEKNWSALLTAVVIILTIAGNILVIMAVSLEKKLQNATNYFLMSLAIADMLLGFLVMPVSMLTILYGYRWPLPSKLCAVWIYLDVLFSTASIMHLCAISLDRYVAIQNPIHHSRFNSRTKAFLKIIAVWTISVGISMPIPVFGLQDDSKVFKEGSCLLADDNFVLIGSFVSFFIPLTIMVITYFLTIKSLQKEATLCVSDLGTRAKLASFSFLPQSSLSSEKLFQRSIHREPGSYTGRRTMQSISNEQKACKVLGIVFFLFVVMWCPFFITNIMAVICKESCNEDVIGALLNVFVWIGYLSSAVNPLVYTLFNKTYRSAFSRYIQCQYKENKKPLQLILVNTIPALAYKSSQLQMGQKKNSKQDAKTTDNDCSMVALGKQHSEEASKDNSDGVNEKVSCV
Chain of Beta-2 adrenergic receptor (Homo sapiens) (P07550 whole entry, looked up): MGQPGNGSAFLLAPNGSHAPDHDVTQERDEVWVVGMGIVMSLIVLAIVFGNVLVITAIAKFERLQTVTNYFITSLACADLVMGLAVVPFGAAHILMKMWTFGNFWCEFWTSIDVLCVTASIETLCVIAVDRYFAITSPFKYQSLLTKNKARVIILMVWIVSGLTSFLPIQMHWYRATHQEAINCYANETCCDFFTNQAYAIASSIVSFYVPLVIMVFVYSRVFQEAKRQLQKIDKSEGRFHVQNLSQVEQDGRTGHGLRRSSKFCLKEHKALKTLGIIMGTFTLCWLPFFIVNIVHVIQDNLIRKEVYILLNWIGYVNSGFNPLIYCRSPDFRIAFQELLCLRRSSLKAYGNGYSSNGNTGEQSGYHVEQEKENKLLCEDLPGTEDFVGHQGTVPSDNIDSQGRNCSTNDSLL
Chain of D(2) dopamine receptor (Homo sapiens) (P14416 whole entry, looked up): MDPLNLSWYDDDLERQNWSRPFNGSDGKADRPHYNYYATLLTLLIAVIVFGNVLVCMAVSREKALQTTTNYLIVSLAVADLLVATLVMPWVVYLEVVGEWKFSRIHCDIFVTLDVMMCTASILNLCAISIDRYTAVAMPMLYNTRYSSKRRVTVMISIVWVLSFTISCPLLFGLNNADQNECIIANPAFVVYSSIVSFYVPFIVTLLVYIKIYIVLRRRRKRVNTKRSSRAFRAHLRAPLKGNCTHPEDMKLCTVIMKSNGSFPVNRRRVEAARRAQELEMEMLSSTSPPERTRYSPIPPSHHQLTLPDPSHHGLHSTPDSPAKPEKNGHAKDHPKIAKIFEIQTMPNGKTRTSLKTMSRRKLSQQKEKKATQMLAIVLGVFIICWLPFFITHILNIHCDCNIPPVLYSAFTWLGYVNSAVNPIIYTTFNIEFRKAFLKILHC
Chain of Gonadotropin-releasing hormone receptor (Homo sapiens) (P30968 whole entry, looked up): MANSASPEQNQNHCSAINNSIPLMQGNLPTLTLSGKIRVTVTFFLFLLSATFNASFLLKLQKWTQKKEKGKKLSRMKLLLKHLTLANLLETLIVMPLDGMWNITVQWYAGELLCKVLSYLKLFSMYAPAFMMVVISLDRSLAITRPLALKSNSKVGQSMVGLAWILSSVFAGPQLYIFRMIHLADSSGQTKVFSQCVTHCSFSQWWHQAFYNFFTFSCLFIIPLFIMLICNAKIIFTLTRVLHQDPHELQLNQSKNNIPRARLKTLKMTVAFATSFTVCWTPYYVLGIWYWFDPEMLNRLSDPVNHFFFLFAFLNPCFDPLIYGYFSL

Nc1ccc2c(c1)CN1C(=O)c3ccccc3C1=N2
active: Potency [1] 0.13 µM | Potency [2] 6.57 µM | Potency [6] 10.4 µM
inactive: activation [3] 5.53% [at 13.5 µM] | activity change, negative = cytotoxicity [4] -28.3% [at 13.5 µM] | activity change, negative = cytotoxicity [5] -20.3% [at 13.5 µM] | activity, negative = inhibition [7] 0.434% [at 12.6 µM] | activity change, negative = inhibition [8] -18.2% [at 19 µM] | activation [9] 25.8% [at 19 µM] | activity change, negative = inhibition [10] -0.331% [at 18.9 µM]

Nc1nc(N)c2nc(CNc3ccc(C(=O)N[C@@H](CCC(=O)O)C(=O)O)cc3)cnc2n1
inactive: Potency [1] | Potency [11] | Potency [12] | Potency [3] | Potency [4] | Potency [5] | Potency [13] | Potency [8] | Potency [9] | Potency [14] | Potency [10]

CC/C=C\C/C=C\C/C=C\CCCCCCCC(=O)OC
active: Potency [1] 27.3 µM
inactive: Potency [11] | Potency [12] | Potency [3] | Potency [15] | Potency [16] | Potency [7] | Potency [17] | Potency [18] | Potency [8] | Potency [9] | Potency [14]

Cc1c(C(=O)O)c(O)cc2c1C(=O)c1c(O)c([C@@H]3O[C@H](CO)[C@@H](O)[C@H](O)[C@H]3O)c(O)c(O)c1C2=O
inactive: Potency [1] | Potency [2] | Potency [12] | Potency [3] | Potency [15] | Potency [4] | Potency [19] | Potency [20] | Potency [16] | Potency [7] | Potency [17] | Potency [13] | Potency [18]

CCCOc1sc(C(=O)N2CCC(c3cc(CN)ccc3F)CC2)c(C)c1Br
inactive: Potency [1] | Potency [12] | Potency [3] | Potency [15] | Potency [16] | Potency [14]
active: Potency [2] 35.7 µM

Oc1ccc(-c2ccccc2)c(Cl)c1
active: Potency [1] 54.5 µM
inactive: Potency [11] | Potency [12] | Potency [3] | Potency [15] | Potency [5] | Potency [19] | Potency [20] | Potency [7] | Potency [17] | Potency [8] | Potency [9] | Potency [14]

CN(C)[C@@H]1C(=O)C(C(N)=O)=C(O)[C@@]2(O)C(=O)C3=C(O)c4c(O)ccc(Cl)c4[C@@H](O)[C@H]3C[C@@H]12
inactive: Potency [1] | Potency [2] | Potency [12] | Potency [4] | Potency [5] | Potency [19] | Potency [16] | Potency [6] | Potency [7] | Potency [17] | Potency [8] | Potency [9] | Potency [14] | Potency [10]

C[C@@H]1C[C@H]2[C@@H]3CCC4=CC(=O)C=C[C@]4(C)[C@@]3(F)[C@@H](O)C[C@]2(C)[C@@]1(O)C(=O)COC(=O)c1ccncc1
inactive: Potency [1] | Potency [11] | Potency [12] | Potency [15] | Potency [4] | Potency [5] | Potency [19] | Potency [20] | Potency [6] | Potency [7] | Potency [17] | Potency [13] | Potency [8] | Potency [10]

C1CCC(C(CC2CCCCN2)C2CCCCC2)CC1 (centres undefined)
inactive: Potency [1] | Potency [11] | Potency [12] | Potency [3] | Potency [4] | Potency [5] | Potency [20] | Potency [14]

Cc1cc(CCN2CCN(c3nsc4ccccc34)CC2)cc2c1NC(=O)CC2(C)C
active: Potency [19] 45.8 µM | Potency [7] 16.8 µM | Potency [8] 34.4 µM | Potency [10] 0.243 µM
inactive: Potency [1] | Potency [11] | Potency [12] | Potency [3] | Potency [15] | Potency [16] | Potency [6] | Potency [17] | Potency [14]

CCCCC(CC)CN=C(N)NC(N)=NCCCCCCN=C(N)NC(N)=NCC(CC)CCCC (centres undefined)
active: Potency [4] 22.3 µM | Potency [5] 17.8 µM | Potency [19] 19.9 µM | Potency [16] 18.3 µM | Potency [7] 0.918 µM | Potency [18] 29.8 µM | Potency [8] 29.8 µM | Potency [10] 13.3 µM
inactive: Potency [1] | Potency [11] | Potency [12] | Potency [3] | Potency [15] | Potency [17]

COc1cc(C=C2CCC/C(=C\c3ccc(O)c(OC)c3)C2=O)ccc1O
inactive: Potency [2] | Potency [12] | Potency [3] | Potency [15] | Potency [4] | Potency [20] | Potency [7] | Potency [17] | Potency [8] | Potency [9] | Potency [14] | Potency [10]
active: Potency [1] 6.68 µM | Potency [19] 14.1 µM | Potency [16] 18.3 µM

CCN(Cc1cccc(S(=O)(=O)O)c1)c1ccc(C(=C2C=CC(=[N+](CC)Cc3cccc(S(=O)(=O)O)c3)C=C2)c2ccccc2S(=O)(=O)[O-])cc1
active: Potency [5] 20.5 µM
inactive: Potency [1] | Potency [2] | Potency [12] | Potency [3] | Potency [15] | Potency [20] | Potency [16] | Potency [6] | Potency [7] | Potency [17] | Potency [13] | Potency [18]

CNCCCC1c2ccccc2C=Cc2ccccc21
active: Potency [16] 7.29 µM
inactive: Potency [1] | Potency [2] | Potency [3] | Potency [15] | Potency [5] | Potency [20] | Potency [6] | Potency [17] | Potency [13] | Potency [18] | Potency [14]
